Assay outcomes (PubChem)
Coupling enz: inhibits coupling enzyme system, counter-screen for aldolase hits; coupling enzyme system counterscreen, AmpLite Red fluorescence; activity change, negative = inhibition, % at 58.2 µM, hits read low; hit rate 0.67% among 290,000; AID 2472; in the data active means activity change below about -30%
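Fluorescence at 525 nm excitation and 598 nm emission measured inhibition of the coupled detection system without aldolase. Compounds (at 57.5 uM final) were preincubated 10 min at room temperature with coupling enzyme reagent before a 20 min substrate/AmpLite Red step.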
Eya2 phos inh: Eya2 (human) phosphatase inhibition. O00167. recombinant Eya2, OMFP fluorescence dephosphorylation (OMFP is methylfluorescein phosphate). Potency, µM (titrated, usually from 76.9 µM), without a hit: top-dose activity, negative = inhibition, actives largely listed as inhibitors. hit rate 0.006% among 330,000. AID 488837; further: potency means the concentration at half of the fitted maximal effect
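Eya2 (0.2 uM) preincubated 10 min at ambient with compound, then OMFP substrate added at 50 uM; 10 min reaction in 50 mM HEPES pH 7.5, 50 mM NaCl, 5 uM MgCl2, 0.05% BSA, 1 mM DTT. Fluorescence read at Ex 485/Em 525 nm.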
TrxR1 substrate: rat thioredoxin reductase 1 substrate activity; Potency, µM (titrated, usually from 114 µM), inactives show at the top dose activity change, negative = substrate turnover; hit rate 0.01% among 390,000; O89049; purified TrxR1 substrate turnover, NADPH consumption readout; further: potency means the concentration at half of the fitted maximal effect; nearly all actives have a fitted effect of over 50% in size
Target sequence (O89049 whole entry, looked up): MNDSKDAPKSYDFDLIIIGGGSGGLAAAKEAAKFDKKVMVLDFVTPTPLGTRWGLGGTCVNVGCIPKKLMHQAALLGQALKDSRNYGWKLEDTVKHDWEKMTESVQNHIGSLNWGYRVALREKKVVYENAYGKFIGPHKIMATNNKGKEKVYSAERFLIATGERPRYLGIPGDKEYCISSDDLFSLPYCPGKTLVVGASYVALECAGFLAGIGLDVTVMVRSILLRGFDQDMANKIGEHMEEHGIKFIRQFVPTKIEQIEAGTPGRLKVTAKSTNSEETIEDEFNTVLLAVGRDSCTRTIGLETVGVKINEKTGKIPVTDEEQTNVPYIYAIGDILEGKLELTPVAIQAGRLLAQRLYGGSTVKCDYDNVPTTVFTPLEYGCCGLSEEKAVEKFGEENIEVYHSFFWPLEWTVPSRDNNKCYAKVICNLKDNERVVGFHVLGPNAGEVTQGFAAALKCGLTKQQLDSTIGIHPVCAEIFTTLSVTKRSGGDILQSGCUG
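Rat TrxR1, dispensed at 90 nM, was prereduced with 400 uM NADPH (final) for 5 min at ~22 deg C, then incubated with compound 15 min before 400 uM selenite. A first-read NADPH fluorescence drop versus no-compound background flagged substrates.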
TrxR1 inh: blocks rat thioredoxin reductase 1; O89049; recombinant rTrxR1, NADPH fluorescence consumption, selenite substrate; Potency, µM (top dose mostly 114 µM), inactives show at the top dose activity change, negative = inhibition, actives largely listed as inhibitors; hit rate 1% among 390,000; further: potency means the concentration at half of the fitted maximal effect; nearly all actives have a fitted effect of over 65% in size
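Rat TrxR1 (90 nM in the dispensed reagent) was pre-reduced with 400 uM NADPH for 5 min at room temperature, then incubated with compound for 15 min. After 400 uM selenite was added, NADPH fluorescence (Ex 340/Em 450 nm) was followed for 8 min.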
IDH1 R132H inh: human IDH1 R132H inhibition. AID 602179. Potency, µM (titrated, usually from 76.6 µM), for the others: at the highest dose activity change, negative = inhibition, actives largely listed as inhibitors. IDH1-R132H enzyme, NADPH consumption, diaphorase/resazurin fluorescence. hit rate 0.093% among 390,000. O75874; further: potency means the concentration at half of the fitted maximal effect; nearly all actives have a fitted effect of over 65% in size
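IDH1-R132H (0.5 ug/mL) preincubated 30 min with compound, then NADPH (0.016 mM) and alpha-KG (2 mM) added; 80 min at RT, pH 7.5. Remaining NADPH coupled via diaphorase/resazurin to fluorescence (540/590 nm); concentration-response curves normalized to no-enzyme control.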
The depositor's hits bear a star; ? = inconclusive; nt = no result given; [ ] = dose if it differs, or a comment. An excerpt weighted towards active compounds, which were near 1.5% of everything screened. Unless noted, the call rests on the fitted dose curve; in most records, active means well fitted curve in the direction sought with a large enough effect; inconclusive means small, poorly fitted or top-dose-only effect, or another doubt; inactive means no such curve, though single readings can be large; an effect the other way counts as inactive or inconclusive. On the % scale 0 is the no-effect control and ±100 the full control effect.

SMILES | Coupling enz | Eya2 phos inh | TrxR1 substrate | TrxR1 inh | IDH1 R132H inh
CCOC(=O)c1cc(CC)sc1/N=C/c1c(O)ccc2ccccc12 | -34* | -11% | 2%[57.1 µM] | -9%[57.1 µM] | 12%
Cc1cc(C)c(C(=O)N2CCCC(CNS(=O)(=O)c3cccs3)C2)o1 (centres undefined) | nt | -3% | 7% | 5% | 6%
O=C(CCl)N1CCCC1c1ccc2c(c1)OCCO2 (centres undefined) | -5 | -4% | 4% | 25µM* | 0%
CCc1nnc(NC(=O)c2nc(S(=O)(=O)Cc3ccc(C)cc3)ncc2Cl)s1 | nt | 9% | 1% | 45µM* | -1%
COc1ccc(C(C2C(=O)CC(C)(C)CC2=O)C2C(=O)CC(C)(C)CC2=O)cc1COCC(F)(F)F | 7 | -2% | 4% | 7.9µM* | 8%
CN(C)[C@@H]1C(=O)C(C(=O)NCN2CCCC2)=C(O)[C@@]2(O)C(=O)C3=C(O)c4c(O)cccc4[C@@](C)(O)C3CC12 (some centres undefined) | -39* | 5% | nt | nt | nt
CCCCc1nc2c(c3c1C[C@H](C)OC3)CN(C(=O)c1cccnc1)CC2 | 0 | nt | nt | nt | nt
CCOC(=O)c1cc(CC)sc1NC(=O)CN1CCN(C(=O)c2ccco2)CC1 | nt | -3% | -6% | 35µM* | 6%
O=C1C(=O)C(c2ccc(O)cc2O)Oc2cc(O)cc(O)c21 (centres undefined) | nt | nt | -8% | 4.5µM* | nt
CC(C(=O)c1ccccc1)[n+]1ccc(Cl)c2ccc(Cl)cc21 (centres undefined) | nt | nt | -3% | -6% | nt
CCc1ccc(-c2nc3c(=O)n(C)c(=O)nc-3n(CC)n2)cc1 | nt | nt | 35µM* | -16% | nt
Fc1ccc(NC(=S)Nc2nccs2)cc1 | -4 | 1% | 1% | 7.9µM* | 3%
Cc1c(C=O)ccc(N(C)C)c1C | nt | nt | -10% | -8% | nt
O=C1N(c2ccccc2)C[C@@H]2C[C@@H](c3cccs3)N3CCC[C@@]123 | -6 | 2% | 4% | 20µM* | 10%
Cc1sc2ccccc2[n+]1CCCC[n+]1c(C)sc2ccccc21 | nt | nt | 17% | 173% | nt
C1=Cc2ccccc2/C1=C\c1cc[cH-]c1.[Fe+2].c1cc[cH-]c1 | nt | nt | 2% | 3.2µM* | nt
CC(C)c1ccc(S(=O)(=O)/N=C2/C=C(Sc3ncn[nH]3)C(=O)c3ccccc32)cc1 | -92* | -14% | 14µM* | ? | 20%
O=C(O)c1c2c(nc3ccccc13)CCCC2 | nt | nt | 8%[0.0914 µM] | 8%[0.0914 µM] | nt
COc1cccc(CCn2c(N)cc(=O)[nH]c2=S)c1OC | nt | nt | -3% | -12% | nt
Cc1ccc2cc(CNC(C)(C)C)c(=O)[nH]c2c1 | -3 | -32% | 1% | -13% | 4%
O=c1cc(-c2ccc(OCc3ccccc3)cc2)oc2cc(OCc3ccccc3)cc(OCc3ccccc3)c12 | nt | -4% | 4% | 40µM* | -2%
CCOc1ccc(C2/C(=C(/O)c3ccc(F)cc3)C(=O)C(=O)N2CCCN(C)C)cc1 (centres undefined) | 1 | 8% | 4%[57.1 µM] | 10%[57.1 µM] | -3%
O=S1(=O)CCO[C@H]2CCCC[C@@H]2N1Cc1ccccc1 | nt | nt | 0% | 15% | nt
Cc1cc(O)c2c(c1)C(=O)c1cccc(O)c1C2=O | 1 | 2% | nt | nt | nt
O=C1NC(=O)[C@@H]2C3c4ccccc4C=CN3[C@H](C(=O)c3cccs3)[C@H]12 (some centres undefined) | -43* | 10% | nt | nt | nt
SMILES | Coupling enz | Eya2 phos inh | TrxR1 substrate | TrxR1 inh | IDH1 R132H inh
OC(CBr)C[n+]1cc(Br)cc2ccccc21 (centres undefined) | nt | nt | -2% | 8% | nt
Cc1ccc(NCC(=O)N=Nc2c(O)[nH]c3ccc([N+](=O)[O-])cc23)cc1 | -31* | 11% | -6% | 5% | 0%
COC(=O)C[C@H]1c2cc(F)ccc2S(=O)(=O)N1C1CC1 | nt | nt | 3% | 11% | nt
O=[N+]([O-])C1=CC=C2C(=NC3(CCCCC3)N2O)C1=NC1CCCCC1 | -21 | -4% | 1% | -25% | -1%
COc1ccc(NC(=O)N2c3ccc(OC)cc3C(C)=CC2(C)C)cc1 | -36* | 6% | 94% | 37% | 13%
O=C(Nc1ccc(C(=O)N2CCC(N3CCCC3)CC2)cc1)c1ccc(Br)o1 | nt | 12% | 2% | 56µM* | -13%
CC[C@H](C)[C@H](N)C(=O)N[C@@H](CCCNC(=N)N)C(=O)N[C@@H](CCC(N)=O)C(=O)NCC(=O)N1CCC[C@H]1C(=O)N[C@@H](CCCCN)C(=O)N[C@@H](CCC(=O)O)C(=O)N1CCC[C@H]1C(=O)N[C@@H](Cc1ccccc1)C(=O)N[C@@H](CCCNC(=N)N)C(=O)N[C@@H](CC(=O)O)C(=O)N[C@@H](Cc1ccc(O)cc1)C(=O)N[C@H](C(=O)N[C@@H](CC(=O)O)C(=O)N[C@@H](CCCNC(=N)N)C(=O)N[C@@H](Cc1ccccc1)C(=O)N[C@@H](Cc1ccc(O)cc1)C(=O)N[C@@H](CCCCN)C(=O)N[C@H](C(=O)N[C@@H](CC(C)C)C(=O)O)[C@@H](C)O)C(C)C | -1 | nt | nt | nt | nt
N#Cc1ccc(CSc2nnc(Cc3cccs3)n2Cc2ccco2)cc1 | -7 | 22% | -5% | 40µM* | 11%
